Rows were chosen to be rich in hits. Some 2.6% of all compounds tested hit in one or more screens of this group.
LGR2 inh = blocks bursicon-induced cAMP signaling via Drosophila LGR2; HEK293 LGR2, CRE-luciferase, bursicon-stimulated, 4 h; inhibition, % at 9.99 µM; hit rate 0.35% among 380,000; AID 720647;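 active means drop in luminescence signal, shown as inhibition above about 50% in the replicate tests, limit read from the data, passing the limit was not always enough; inconclusive means probably only some replicates passing the limit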;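 further: agonist challenge used bursicon conditioned medium at about half maximal strength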
aDG glyco up = alpha-DG glycosylation activation; Pro5-aDG cells, alpha-DG glycosylation AlphaScreen (IIH6); 0% Pro5, 100% B10-LARGE cell signal; activation, % at 10 µM; hit rate 0.22% among 360,000; AID 624168;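 active means activation of at least 8% versus controls, or a plate z-score of at least 8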;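 further: Pro5 are CHO cells carrying HIG-tagged alpha-DG that lacks glycosylation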
TROY signal inh = blocks TROY-dependent signaling in reporter cells | Q293 LMP1-TROYcd NF-kB luciferase reporter, 4 h | inhibition, % at 10 µM | hit rate 0.98% among 360,000;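 active means compounds whose plate-normalised and pattern-corrected inhibition of the luciferase reporter signal at the single screening dose is 50% or more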
EBV LMP1 NFkB = reduces LMP1-driven NF-kappaB luciferase signal; hit rate 0.69% among 350,000; AID 504558; LMP1-induced NF-kappaB luciferase reporter cells, luminescence; inhibition, % at 12.5 µM; in the data active means inhibition above about 41%; inconclusive means no clear call, values can overlap the other calls;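 further: 0% = neutral control wells and 100% = reference inhibitor control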
HSP90 refold inh = HSP90 refolding inhibition in rabbit reticulocyte lysate; luciferase refolding luminescence, 3 h; hit rate 0.91% among 290,000; inhibition, % at 5.6 µM;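 active means inhibition above the screen-wide mean plus 3 SD, computed separately per campaign, cut at about 16% in these data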;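 further: 0% = DMSO wells and 100% = 60 µM geldanamycin wells; inhibitors lower the luminescence because luciferase stays unfolded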
TWEAK Fn14 block = blocks TWEAK-Fn14 interaction in a reporter cell assay; TWEAK-stimulated Fn14 reporter cells, luciferase luminescence, 8 h; hit rate 2% among 360,000; inhibition, % at 10 µM; in the data active means inhibition above about 50%
Starred values were filed as active, the others as inactive; ? = inconclusive; · = no result given.

SMILES	LGR2 inh	aDG glyco up	TROY signal inh	EBV LMP1 NFkB	HSP90 refold inh	TWEAK Fn14 block
CCCNC(=O)N[C@@H]1CC[C@@H](CCn2cc(-c3cccc(F)c3)nn2)O[C@H]1CO	-0.7	·	·	·	·	·
O=C(Nc1ccc(Cl)cc1)Nc1csc([N+](=O)[O-])c1	-0.3	-0.2	41.5	·	1.1	66.8*
COC(=O)c1cc(=O)n(Cc2cccs2)c(=Nc2ccc(F)cc2)s1	55.5*	0.4	3.8	0.5	4.3	55.5*
O=C(CCS(=O)(=O)c1ccc(Br)cc1)NCc1ccco1	7.6	-0.2	16.0	-4.1	-3.5	19.0
O=C(NNCc1ccccc1)c1ccccc1	-11.0	0.2	24.4	17.4	·	64.8*
CN(C)S(=O)(=O)Oc1cccc(C(=O)Nc2cccc(Cl)c2)c1	·	4.7	-8.2	-22.3	-3.0	15.4
Nc1ccc2c(c1)C(=O)C(=O)c1ccccc1-2	·	-0.7	59.5*	85.6*	16.3*	105.5*
Cc1ccccc1NC(=O)C(Cl)=C(Cl)Cl	5.9	1.1	-5.1	90.0*	-0.8	11.7
COc1ccc(NC(=O)N(C)C[C@H]2Oc3ccc(NS(=O)(=O)c4cn(C)cn4)cc3CC(=O)N([C@@H](C)CO)C[C@H]2C)cc1	-15.5	·	·	·	·	·
CCCN1CCc2c(sc(NC(=O)c3ccc(S(=O)(=O)N4CCCC4)cc3)c2C(N)=O)C1	-9.4	6.3	-25.2	-4.5	3.7	-3.6
CCNc1ccc(C(=O)N/N=C/c2c(C)nn(-c3ccccc3)c2N2CCCC2)cc1[N+](=O)[O-]	6.8	0.1	8.3	21.4	-3.8	31.1
COc1cc2c(cc1OC)CN1CCc3cc(OC)c(OC)cc3C1C2 (configuration not stated)	-1.0	0.1	-8.5	·	·	-10.3
COc1cccc(-c2ccc(C3[C@H]4CNC[C@@H]3N4C(=O)NC3CCCCC3)cc2)c1 (some centres not stated)	-14.5	·	·	·	·	·
CC(C)Oc1ccc2c(=O)c(-c3ccccc3)coc2c1	·	-0.1	-28.1	20.5	-0.5	14.4
CCN(Cc1ccccc1)c1ccc(/C=N/NC(=O)c2cccc(S(=O)(=O)N3CCOCC3)c2)cc1	34.5	1.0	26.5	16.6	6.1	69.2*
CNC(=O)C1=NCCCc2cc(OC)c(OC)cc21	-4.3	0.0	29.4	64.2*	-2.0	12.7
COc1ccccc1S(=O)(=O)N[C@@H]1CC[C@@H](CCNC(=O)C2CCC2)O[C@H]1CO	-2.5	·	·	·	·	·
Cc1ccc(NS(=O)(=O)c2cccc(C(=O)N/N=C/c3c(C)nn(-c4ccccc4)c3N3CCCC3)c2)c(C)c1	14.4	0.5	14.1	1.8	4.8	57.0*
CCCC(=O)Nc1ccc2c(c1)OC[C@H](C)N(Cc1ccc(F)cc1)C[C@H](C)[C@@H](OC)CN(C)C2=O	24.2	·	·	·	·	·
CC1=Nc2ccccc2/C1=C\c1sc(Nc2ccc(C)cc2)nc1O	-12.6	-0.3	25.9	9.2	-6.4	54.6*
CCC(=O)N1CC2(C1)[C@H](c1ccccc1)[C@@H](CO)N2CC1CC1	-6.7	·	·	·	·	·
Cc1ccc(Cc2cnc(NC(=O)c3ccco3)s2)cc1	·	-0.1	34.7	-10.2	6.8	57.8*
COc1ccc(NC(=O)Nc2ccc3c(c2)CC(=O)N([C@@H](C)CO)C[C@H](C)[C@H](CN(C)C)O3)cc1	-2.5	·	·	·	·	·
Cc1ccc(S(=O)(=O)N2CCCC2)cc1[N+](=O)[O-]	-5.6	-0.3	-7.3	2.8	3.3	14.1
O=C(COc1ccc(Cl)cc1Cl)Nc1ccc(Cl)cn1	18.1	0.0	4.2	-35.2	8.0	54.3*
SMILES	LGR2 inh	aDG glyco up	TROY signal inh	EBV LMP1 NFkB	HSP90 refold inh	TWEAK Fn14 block
CCC(=O)N1CC2(C1)[C@@H](c1ccccc1)[C@@H](CO)N2CC1CC1	3.2	·	·	·	·	·
O=C(C[C@@H]1CC[C@H]2[C@@H](COC[C@H](O)CN2Cc2cccc(-c3ccncc3)c2)O1)N1CCN(c2ccccc2)CC1	7.0	·	·	·	·	·
COC(=O)c1sc2nc(C)nc(SCC(=O)Nc3sccc3C(N)=O)c2c1C	12.7	0.1	48.6	9.3	·	59.7*
CCCNC(=O)Nc1ccc2c(c1)C(=O)N(C)C[C@H](OC)[C@@H](C)CN(C(=O)C1CCC1)[C@H](C)CO2	19.5	·	·	·	·	·
NS(=O)(=O)c1ccc(Nc2nc(-c3cccc([N+](=O)[O-])c3)cs2)cc1	73.1*	-0.3	55.8*	-8.4	-6.2	36.3
O=C(COC(=O)c1ccc(S(=O)(=O)NCc2ccco2)cc1)Nc1ccc(Cl)cn1	10.2	0.2	-4.0	59.0*	-4.1	21.7
COC(=O)NC(=C(Cl)Cl)S(=O)(=O)c1ccccc1	10.8	-0.2	-0.2	-137.1	4.9	68.6*
O=C(O)c1ccc(N=c2oc3cc(O)ccc3cc2C(=O)NCc2ccccc2)cc1	-18.7	-0.2	0.5	-39.6	2.1	-3.1
COc1ccc(OC)c(C2=NOC(C(=O)N3CCCc4ccccc43)C2)c1 (configuration not stated)	·	-0.2	38.6	4.8	0.6	55.2*
Cc1ccc(N/C=C/C(=O)c2cccs2)cc1	75.4*	-0.4	55.2*	16.0	-4.9	81.0*
O=C(O)c1ccccc1-c1ccc(C=c2sc3nc4cc(Br)cnc4n3c2=O)o1	1.6	0.2	13.9	·	·	54.1*
COc1ccc(S(=O)(=O)Nc2cc(Sc3ncn[nH]3)c(O)c3ccccc23)cc1	·	·	·	·	76.5*	·
CC(C)C(=O)Nc1ccc2c(c1)C(=O)N(C)[C@H]1CC[C@@H](CC(=O)NCc3ccc(F)cc3)O[C@@H]1CO2	-15.6	·	·	·	·	·
Cc1ccc(S(=O)(=O)N(C)C[C@H]2OCCCC[C@H](C)Oc3ccc(NS(=O)(=O)c4ccc(F)cc4)cc3C(=O)N([C@H](C)CO)C[C@H]2C)cc1	-6.8	·	·	·	·	·
C/C=C/c1ccc2c(c1)O[C@H](CN(C)C(=O)Cc1ccccc1)[C@@H](C)CN([C@@H](C)CO)S2(=O)=O	14.5	·	·	·	·	·
CC1=C(C(=O)Nc2ccccc2)C(c2ccco2)C(C#N)=C(SCC(=O)OC(C)C)N1 (configuration not stated)	·	0.0	13.9	-1.3	4.8	59.3*
O=C1CNC[C@@H]2[C@@H](c3ccc(C#Cc4cccnc4)cc3)[C@@H](CO)N12	24.1	·	·	·	·	·

Screens deposited in PubChem BioAssay by several laboratories.
